Data reported in PubChem BioAssay (Tox21).
Values joined by “and” are separate entries in the source; they are usually repeats but may differ in a detail not shown here. Equal entries are not always repeated. Results filed as inconclusive are left out. Active and inactive are the calls of the source. Unless noted, calls come from the whole dose curve; as a rule, active = well fitted curve in the direction sought with a large enough effect in the repeat runs; inconclusive = weak or mixed curves; inactive = no such curve, though single readings can be large; an effect the other way counts as inactive or inconclusive.

Columns and labels:
[1] = qHTS assay to identify small molecule antagonists of the thyroid receptor (TR) signaling pathway - cell viability counter screen (AID 743064); note: nearly all actives have a fitted effect of over 50% in size
In short: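 Fluorescence from CellTiter-Fluor, added after 23.5 h exposure at 37 °C, reported viability of GH3.TRE-Luc cells co-treated with compound and 1 nM T3. Measured in the same wells as the luciferase TR readout.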

[2] = qHTS assay to identify small molecule antagonists of the thyroid receptor (TR) signaling pathway (AID 743065); note: nearly all actives have a fitted effect of over 55% in size
In short: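 GH3.TRE-Luc rat pituitary cells carrying two TR response elements driving luciferase were plated for 4 h, given compound plus 1 nM T3 (final), and incubated 23.5 h at 37 C. ONE-Glo luminescence measured reporter inhibition; CellTiter-Fluor fluorescence tracked cytotoxicity.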

[3] = test system: thyroid hormone receptor (rat, GH3 cells); test: qHTS assay to identify small molecule agonists of the thyroid receptor (TR) signaling pathway (AID 743066; calls by dose curve)
[4] = biological target: Estrogen receptor (Homo sapiens) (UniProt P03372); test: qHTS assay to identify small molecule antagonists of the estrogen receptor alpha (ER-alpha) signaling pathway (AID 743069; active = well fitted curve in the direction sought with a large enough effect in the signal ratio in the repeat runs, not every such curve was filed as active; the % refers to the signal ratio)
Estrogen receptor (Homo sapiens), sequence (P03372 whole entry, looked up): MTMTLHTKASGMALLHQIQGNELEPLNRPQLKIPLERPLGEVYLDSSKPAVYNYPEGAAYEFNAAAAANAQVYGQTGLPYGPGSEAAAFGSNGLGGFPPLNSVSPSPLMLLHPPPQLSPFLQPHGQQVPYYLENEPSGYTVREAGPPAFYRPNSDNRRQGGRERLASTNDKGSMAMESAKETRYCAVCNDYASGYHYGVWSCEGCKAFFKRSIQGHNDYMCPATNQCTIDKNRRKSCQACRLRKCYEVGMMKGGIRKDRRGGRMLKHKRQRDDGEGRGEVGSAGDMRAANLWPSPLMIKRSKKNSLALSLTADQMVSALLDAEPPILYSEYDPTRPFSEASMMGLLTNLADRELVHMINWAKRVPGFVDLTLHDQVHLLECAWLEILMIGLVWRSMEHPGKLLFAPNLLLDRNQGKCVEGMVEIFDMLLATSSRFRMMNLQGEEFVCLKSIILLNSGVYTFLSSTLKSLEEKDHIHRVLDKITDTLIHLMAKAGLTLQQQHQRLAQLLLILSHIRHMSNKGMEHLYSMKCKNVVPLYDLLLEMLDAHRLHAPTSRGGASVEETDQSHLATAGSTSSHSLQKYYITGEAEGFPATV
In short: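 HEK293 cells stably carrying an ER-alpha-UAS-bla beta-lactamase reporter were pre-cultured overnight in 2% charcoal-stripped FBS medium. Test compounds in DMSO were added together with 17beta-estradiol for 18 hr at 37C. Read-out was fluorescence after 2 hr with LiveBLAzer B/G FRET substrate at room temperature.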

[5] = qHTS assay to identify small molecule antagonists of the estrogen receptor alpha (ER-alpha) signaling pathway - cell viability counter screen (AID 743074; calls by dose curve; note: nearly all actives have a fitted effect of over 45% in size)
[6] = biological target: Estrogen receptor (Homo sapiens) (UniProt P03372); test: qHTS assay to identify small molecule agonists of the estrogen receptor alpha (ER-alpha) signaling pathway (AID 743075; calls by dose curve)
[7] = biological target: Estrogen receptor (Homo sapiens) (UniProt P03372); test: qHTS assay to identify small molecule agonists of the estrogen receptor alpha (ER-alpha) signaling pathway using the BG1 cell line (AID 743079); conditions: BG1Luc4E2 cells, ERE-luciferase agonist, 22 h; note: nearly all actives have a fitted effect of over 20% in size
[8] = qHTS assay to identify small molecule antagonists of the estrogen receptor alpha (ER-alpha) signaling pathway using the BG1 cell line (AID 743080; calls by dose curve;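 note: BG1 cells stimulated with 17beta-estradiol alongside compound; nearly all actives have a fitted effect of over 25% in size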)
In short: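 Quantitative HTS on the Tox21 10K library: BG1 cells with endogenous ER-alpha and ERE-luciferase reporter, 17beta-estradiol stimulation, 21.5 h compound exposure, luminescence endpoint with parallel fluorescence cytotoxicity counter-read.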

[9] = qHTS assay to identify small molecule antagonists of the estrogen receptor alpha (ER-alpha) signaling pathway using the BG1 cell line - cell viability counter screen (AID 743081);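 note: compound given together with 17beta-estradiol as the ER stimulus; nearly all actives have a fitted effect of over 45% in size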
[10] = biological target: Aromatase (Homo sapiens) (UniProt P11511); test: qHTS assay to identify aromatase inhibitors (AID 743083); note: nearly all actives have a fitted effect of over 55% in size
Aromatase (Homo sapiens), sequence (P11511 whole entry, looked up): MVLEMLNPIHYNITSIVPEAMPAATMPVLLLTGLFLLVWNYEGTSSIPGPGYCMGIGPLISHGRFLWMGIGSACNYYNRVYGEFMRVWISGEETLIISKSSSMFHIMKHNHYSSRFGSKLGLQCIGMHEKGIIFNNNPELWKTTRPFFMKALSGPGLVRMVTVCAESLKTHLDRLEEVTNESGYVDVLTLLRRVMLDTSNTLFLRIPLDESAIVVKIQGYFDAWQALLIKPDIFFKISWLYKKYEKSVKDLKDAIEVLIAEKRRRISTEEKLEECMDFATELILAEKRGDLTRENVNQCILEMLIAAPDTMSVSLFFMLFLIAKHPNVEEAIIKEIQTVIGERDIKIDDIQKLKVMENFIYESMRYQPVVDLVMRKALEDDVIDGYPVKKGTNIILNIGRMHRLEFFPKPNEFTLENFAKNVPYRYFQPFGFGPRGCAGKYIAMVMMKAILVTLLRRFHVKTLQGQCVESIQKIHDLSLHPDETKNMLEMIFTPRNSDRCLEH

[11] = qHTS assay to identify aromatase inhibitors - cell viability counter screen (AID 743084);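 note: cells stimulated with testosterone during compound exposure; nearly all actives have a fitted effect of over 55% in size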
[12] = biological target: Aryl hydrocarbon receptor (Homo sapiens) (UniProt P35869); test: qHTS assay to identify small molecule that activate the aryl hydrocarbon receptor (AhR) signaling pathway (AID 743085);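 note: HG2L7.5c1 human HepG2 liver cells with stably integrated DRE-driven firefly reporter; nearly all actives have a fitted effect of over 15% in size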
Aryl hydrocarbon receptor (Homo sapiens), sequence (P35869 whole entry, looked up): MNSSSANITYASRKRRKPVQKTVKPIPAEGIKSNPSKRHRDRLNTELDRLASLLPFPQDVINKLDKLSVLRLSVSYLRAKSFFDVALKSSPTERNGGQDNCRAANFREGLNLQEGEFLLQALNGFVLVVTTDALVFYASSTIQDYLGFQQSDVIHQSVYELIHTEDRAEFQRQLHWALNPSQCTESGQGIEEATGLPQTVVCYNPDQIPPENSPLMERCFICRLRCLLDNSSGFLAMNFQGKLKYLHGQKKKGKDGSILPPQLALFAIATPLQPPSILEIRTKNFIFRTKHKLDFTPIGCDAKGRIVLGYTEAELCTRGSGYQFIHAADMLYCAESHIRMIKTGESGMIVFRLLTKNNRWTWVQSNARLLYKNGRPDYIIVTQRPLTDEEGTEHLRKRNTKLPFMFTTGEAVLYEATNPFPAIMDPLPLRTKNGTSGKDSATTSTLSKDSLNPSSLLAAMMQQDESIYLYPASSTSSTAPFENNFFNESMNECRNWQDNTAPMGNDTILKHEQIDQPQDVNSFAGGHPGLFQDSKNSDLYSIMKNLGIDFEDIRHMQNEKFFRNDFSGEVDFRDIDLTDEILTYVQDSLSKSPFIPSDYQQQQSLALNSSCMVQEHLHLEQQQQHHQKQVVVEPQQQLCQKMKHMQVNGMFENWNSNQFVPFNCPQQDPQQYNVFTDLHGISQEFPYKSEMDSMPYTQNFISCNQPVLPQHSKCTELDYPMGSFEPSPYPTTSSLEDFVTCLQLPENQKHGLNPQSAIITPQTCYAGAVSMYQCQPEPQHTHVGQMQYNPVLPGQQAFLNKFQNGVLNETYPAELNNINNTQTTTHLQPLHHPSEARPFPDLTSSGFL
In short: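 Cell line HG2L7.5c1 (human hepatoma, 20× DRE-luc). Plated, 5 h 37C, compound/DMSO added, 24 h 37C. CellTiter-Fluor 30 min 37C → fluorescence; then ONE-Glo 30 min RT → luminescence.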

[13] = qHTS assay to identify small molecule that activate the aryl hydrocarbon receptor (AhR) signaling pathway - cell viability counter screen (AID 743086);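 note: HepG2 liver cells carrying the AhR DRE luciferase reporter; nearly all actives have a fitted effect of over 45% in size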
In short: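 HepG2-AhR-luc (HG2L7.5c1) cells, 4000/well, were preincubated 5 h at 37C, exposed to compound in qHTS format for 24 hr at 37C, then given CellTiter-Fluor for 30 min; viability was read as fluorescence in the reporter wells.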

[14] = biological target: Peroxisome proliferator-activated receptor gamma (Homo sapiens) (UniProt P37231); test: qHTS assay to identify small molecule agonists of the peroxisome proliferator-activated receptor gamma (PPARg) signaling pathway (AID 743094; active = well fitted activation curve with a large enough effect in the signal ratio in the repeat runs, not every such curve was filed as active; the % refers to the signal ratio)
Peroxisome proliferator-activated receptor gamma (Homo sapiens), sequence (P37231 whole entry, looked up): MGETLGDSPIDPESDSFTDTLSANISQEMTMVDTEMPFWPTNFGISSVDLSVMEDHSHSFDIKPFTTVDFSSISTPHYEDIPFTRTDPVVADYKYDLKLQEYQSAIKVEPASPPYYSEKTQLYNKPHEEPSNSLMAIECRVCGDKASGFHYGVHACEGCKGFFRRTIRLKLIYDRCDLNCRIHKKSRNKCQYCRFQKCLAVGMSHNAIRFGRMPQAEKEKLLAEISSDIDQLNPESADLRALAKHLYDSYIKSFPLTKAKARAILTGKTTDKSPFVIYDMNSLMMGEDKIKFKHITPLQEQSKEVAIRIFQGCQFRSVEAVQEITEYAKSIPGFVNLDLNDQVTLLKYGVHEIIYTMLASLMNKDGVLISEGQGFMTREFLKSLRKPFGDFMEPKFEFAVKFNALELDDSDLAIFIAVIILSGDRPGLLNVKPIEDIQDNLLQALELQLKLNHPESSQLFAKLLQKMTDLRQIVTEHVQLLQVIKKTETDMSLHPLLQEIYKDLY
In short: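 Following 5 h plating at 37C, PPARg-bla HEK293H cells receive compound or DMSO for 17 h; fluorescence intensity is recorded after LiveBLAzer B/G loading for 1 h at room temperature.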

[15] = qHTS assay to identify small molecule antagonists of the peroxisome proliferator-activated receptor gamma (PPARg) signaling pathway - cell viability counter screen (AID 743194); conditions: Potency: co-treated with 50 nM rosiglitazone; note: nearly all actives have a fitted effect of over 55% in size
In short: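 PPARg-UAS-bla HEK293H cells were plated, rested 5 h at 37 C, then treated with compounds plus rosiglitazone (50 nM final) for 17 h at 37 C; viability was then read by CellTiter-Glo luminescence after 30 min at room temperature.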

[16] = qHTS assay for small molecule activators of the heat shock response signaling pathway - cell viability counter screen (AID 743209); note: nearly all actives have a fitted effect of over 50% in size
In short: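 Counter screen for cytotoxicity in HeLa HSE-bla reporter cells. Treatment was 5 h at 37 C; viability was detected by luminescent ATP assay (CellTiter-Glo) in the same wells as the beta-lactamase read.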

[17] = qHTS assay for small molecule agonists of the antioxidant response element (ARE) signaling pathway (AID 743202; active = well fitted activation curve with a large enough effect in the signal ratio in the repeat runs, not every such curve was filed as active; the % refers to the signal ratio)
In short: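 Read-out: LiveBLAzer B/G FRET substrate fluorescence after 2 h at room temperature, following 16 h compound treatment at 37 C of HepG2 cells carrying an ARE-driven beta-lactamase reporter.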

[18] = qHTS assay for small molecule agonists of the antioxidant response element (ARE) signaling pathway - cell viability counter screen (AID 743203; calls by dose curve; note: nearly all actives have a fitted effect of over 55% in size)
In short: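 Compounds in DMSO were pinned onto ARE-bla HepG2 cells plated 5 hrs earlier at 2,000 cells/well. Sixteen hours later at 37C/5% CO2, CellTiter-Glo was added and luminescence measured after 30 min at room temperature.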

[19] = qHTS assay for small molecule activators of the heat shock response signaling pathway (AID 743210; active = well fitted activation curve with a large enough effect in the signal ratio in the repeat runs, with a control signal flat, not every such curve was filed as active; the % refers to the signal ratio)
In short: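 HSE-bla HeLa cells (beta-lactamase reporter under heat shock response elements) were exposed to compounds for 5 h at 37 C, then loaded with LiveBLAzer B/G FRET substrate for 2.5 h at room temperature before fluorescence reading.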

[20] = biological target: Peroxisome proliferator-activated receptor gamma (Homo sapiens) (UniProt P37231); test: qHTS assay to identify small molecule antagonists of the peroxisome proliferator-activated receptor gamma (PPARg) signaling pathway (AID 743191; calls by dose curve; note: nearly all actives have a fitted effect of over 30% in size)
In short: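 GeneBLAzer PPARg UAS-bla HEK293H cells carrying a UAS-driven beta-lactamase reporter were plated at 3000 cells/well, preincubated 5 h at 37C, then given compound for 17 h at 37C; LiveBLAzer B/G FRET substrate was read after 1 h at room temperature.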
% is set by controls: 0 for no effect and ±100 for the full control effect.

O=C(O)c1ccc2[nH]cc(CCCCN3CC=C(c4ccccc4)CC3)c2c1
inactive: Potency [1] | Potency [2] | Potency [3] | Potency [4] | outcome [5] | Potency [6] | activation ([7]; at 70.3 µM (top of the series)) -2.02% | Potency [8] | Potency [9] | Potency [10] | Potency [11] | Potency [12] | outcome [13] | outcome [14] | Potency [15] | Potency [16]

Cc1nnc2n1-c1sc(CCC(=O)N3CCOCC3)cc1C(c1ccccc1Cl)=NC2
inactive: Potency [1] | Potency [2] | Potency [3] | Potency [4] | outcome [5] | Potency [6] | activation ([7]; at 70.3 µM (top of the series)) -7.93% and -17.7% | Potency [8] | Potency [9] | Potency [10] | Potency [11] | Potency [12] | outcome [13] | outcome [14] | Potency [15] | Potency [17] | Potency [18] | Potency [16] | outcome [19]

CCCCN(CCCCO)N=O
inactive: Potency [1] | Potency [2] | Potency [3] | Potency [4] | outcome [5] | Potency [6] | activation ([7]; at 70.3 µM (top of the series)) -3.24% | Potency [8] | Potency [9] | Potency [10] | Potency [11] | Potency [12] | outcome [13] | outcome [14] | Potency [20] | Potency [15] | Potency [17] | outcome [19]

CCN(Cc1ccc(Cl)nc1)/C(=C/[N+](=O)[O-])NC
inactive: Potency [1] | Potency [2] | Potency [3] | Potency [4] | outcome [5] | Potency [6] | activation ([7]; at 70.3 µM (top of the series)) 1.15% | Potency [8] | Potency [9] | Potency [10] | Potency [11] | Potency [12] | outcome [13] | Potency [15] | Potency [17] | Potency [18] | Potency [16] | outcome [19]

C#CCN1C(=O)COc2cc(F)c(N3C(=O)C4=C(CCCC4)C3=O)cc21
inactive: Potency [1] | Potency [2] | Potency [3] | Potency [4] | outcome [5] | Potency [6] | activation ([7]; at 70.3 µM (top of the series)) -23.7% | Potency [8] | Potency [9] | Potency [10] | Potency [11] | Potency [12] | outcome [13] | outcome [14] | Potency [15] | outcome [19]

CCC(Cl)[N+](=O)[O-] (stereo not given)
inactive: Potency [1] | Potency [2] | Potency [3] | Potency [4] | outcome [5] | Potency [6] | activation ([7]; at 95 µM (top of the series)) -4.86% | Potency [8] | Potency [9] | Potency [10] | Potency [11] | Potency [12] | outcome [13] | outcome [14] | Potency [15] | Potency [17] | Potency [16] | outcome [19]

CCOc1nc(C(Cl)(Cl)Cl)ns1
inactive: Potency [1] | Potency [2] | Potency [3] | Potency [4] | outcome [5] | Potency [6] | activation ([7]; at 70.3 µM (top of the series)) 4.23% | Potency [8] | Potency [9] | Potency [10] | Potency [11] | Potency [12] | outcome [13] | outcome [14] | Potency [17] | Potency [16] | outcome [19]

CCCSC(=O)Cl
inactive: Potency [1] | Potency [2] | Potency [3] | Potency [4] | outcome [5] | Potency [6] | activation ([7]; at 95 µM (top of the series)) 3.93% | Potency [8] | Potency [9] | Potency [10] | Potency [11] | Potency [12] | outcome [13] | outcome [14] | Potency [17] | Potency [16] | outcome [19]

OCCSCSCCO
inactive: Potency [1] | Potency [2] | Potency [3] | Potency [4] | outcome [5] | Potency [6] | activation ([7]; at 70.3 µM (top of the series)) -2.71% | Potency [8] | Potency [9] | Potency [10] | Potency [11] | Potency [12] | outcome [13] | outcome [14] | Potency [20] | Potency [15] | Potency [17] | Potency [16]

Cc1nc(N)nc(N)n1
inactive: Potency [1] | Potency [2] | Potency [3] | Potency [4] | outcome [5] | Potency [6] | activation ([7]; at 95 µM (top of the series)) 2.81% | Potency [8] | Potency [9] | Potency [10] | Potency [11] | Potency [12] | outcome [13] | Potency [18] | Potency [16] | outcome [19]

O=[N+]([O-])c1cccc2cccnc12
inactive: Potency [1] | Potency [2] | Potency [3] | Potency [4] | outcome [5] | Potency [6] | activation ([7]; at 95 µM (top of the series)) -10.4% | Potency [8] | Potency [9] | Potency [10] | Potency [11] | outcome [13] | outcome [14] | Potency [20] | Potency [15] | Potency [18] | Potency [16] | outcome [19]

COc1cc2c(cc1OC)[C@@]13CCN4CC5=CCO[C@H]6CC(=O)N2[C@H]1[C@H]6[C@H]5C[C@H]43
inactive: Potency [1] | Potency [2] | Potency [3] | Potency [4] | outcome [5] | Potency [6] | activation ([7]; at 70.3 µM (top of the series)) -4.94% | Potency [8] | Potency [9] | Potency [10] | Potency [11] | outcome [13] | outcome [14] | Potency [20] | Potency [15] | Potency [16] | outcome [19]

CC(C)NCC(O)c1ccc(N)c(C#N)c1 (stereo not given)
inactive: Potency [1] | Potency [2] | Potency [3] | Potency [4] | outcome [5] | Potency [6] | activation ([7]; at 70.3 µM (top of the series)) -15.4% | Potency [8] | Potency [9] | Potency [10] | Potency [11] | Potency [12] | outcome [13] | outcome [14] | Potency [20] | Potency [15] | Potency [17] | Potency [18] | Potency [16] | outcome [19]

CCN(CC)C(C)C(=O)c1ccccc1 (stereo not given)
inactive: Potency [1] | Potency [2] | Potency [3] | Potency [4] | outcome [5] | Potency [6] | activation ([7]; at 70.3 µM (top of the series)) 0.375% | Potency [8] | Potency [9] | Potency [10] | Potency [11] | Potency [12] | outcome [13] | outcome [14] | Potency [20] | Potency [15] | Potency [17] | Potency [18] | Potency [16] | outcome [19]

c1cc2c(c(N3CCNCC3)c1)OCCO2
inactive: Potency [1] | Potency [2] | Potency [3] | Potency [4] | outcome [5] | Potency [6] | activation ([7]; at 70.3 µM (top of the series)) 9.1% | Potency [8] | Potency [9] | Potency [10] | Potency [11] | Potency [12] | outcome [13] | outcome [14] | Potency [20] | Potency [15] | Potency [17] | Potency [16] | outcome [19]

O=C(N[C@H]1CN2CCC1CC2)c1cc2ccoc2cn1
inactive: Potency [1] | Potency [2] | Potency [3] | Potency [4] | outcome [5] | Potency [6] | activation ([7]; at 70.3 µM (top of the series)) -3.48% | Potency [8] | Potency [9] | Potency [10] | Potency [11] | Potency [12] | outcome [13] | Potency [20] | Potency [15] | Potency [18] | Potency [16] | outcome [19]
